# The panel holds about 83,000 compounds, 20% with a hit somewhere; the sample as a whole holds those more often.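 Single-dose data. Exposure time 48 hours. Values below 10 considered active.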 A number with no mark means an inactive call. The source made the active and inactive calls.
# System: NCI/ADR-RES ovarian
# Test: NCI-60 one-dose screen, 48 h (100 = growth as untreated, 0 = no growth, -100 = all killed)
# Conditions: 10 µM unless noted
# Procedure: Growth inhibition of the NCI/ADR-RES human […] tumor cell line is measured as a screen for anti-cancer activity. Cells are grown in 96 well plates and exposed to the test compound for 48 hours. Compounds are tested at a single concentration, which is 10^-5 M for most compounds. The reported endpoint is percent growth (GI% or GIPRCNT), where numbers from 0 - 100% represent growth inhibition, and numbers from -100% - 0 represent cell death. For example, a value of 40 represents 60% growth inhibition. A value of 0 means no net growth occurred over the course of the experiment. A value of -40 indicates 40% of cells at the beginning of the experiment died by the end of the experiment. A value of -100 means all cells are dead at the end of the experiment.
# NCI-60 Human Tumor Cell Lines Screen was performed using the standard one-dose NCI protocol, which is described in more detail at https://dtp.cancer.gov/discovery_development/nci-60/default.htm.
# Compounds with GIPRCNT values below 10 were considered active. Activity score was based on GIPRCNT using the following formula: […]
# Score is 0 for GIPRCNT values of 100 or above, 50 for GIPRCNT values of 0, and 100 for GIPRCNT values of -100.
row,SMILES,growth
1,COc1ccc(-c2cnc3ccccc3n2)cc1,102%
2,Cc1cc(=O)oc2cc(OC(=O)CN3CCN(C)CC3)ccc12,105%
3,COc1cc(Nc2cn[nH]c2-c2ccc(Cl)cc2)cc(OC)c1OC,-26% (active)
4,O=C(Nc1ccc(Cl)cc1F)c1ccccc1O,34.5%
5,Cc1cc(N2CCCC2)nc(N(CCCNc2ccnc3cc(Cl)ccc23)Cc2ccccn2)n1,39.2%
6,S=c1nc(-c2ccccc2)oc(=NC2CCCCC2)n1C1CCCCC1,32.5%
7,CN(C(=O)NCc1cccc(F)c1Cl)[C@H](COC(=O)Nc1cc2ccccc2cn1)CC(O)CO (stereo not given in full),98.6%
8,Cc1ccc(/C=C2\Oc3ccc(O)c(O)c3C2=O)cc1,45.1%
9,CCOC(=O)C1=C(N)Oc2c(sc3c(C)cccc23)C1c1ccc(Cl)cc1 (stereo not given),24.6%
10,O=c1ccc(N=Nc2ccccc2)ccc1Cl,-4.66% (active)
11,O=C(Nc1ccc(Cl)cc1F)c1cc(Cl)ccc1O,3.01% (active)
12,COC(=O)/C=C1\S/C(=N\Nc2ccc([N+](=O)[O-])cc2[N+](=O)[O-])N(C2CCCCC2)C1=O,29.7%
13,Nc1cc2c(cc1Br)-c1cc(Cl)ccc1C2=O,106%
14,C=C1CC[C@H](C(C)C)[C@@H]2[C@H]1[C@H]1CC(=C)[C@@H](O)CC[C@@](C)(O)[C@@H]2O1,85.9%
15,Cc1c(C(=O)NCCCc2ccccc2)sc2ncc(-c3ccc(Br)cc3)n12,107%
16,CN1CCN(c2ccc(-c3cc4c(Nc5ccc(F)c(Cl)c5)ncnn4c3)cc2)CC1,72.5%
17,COc1ccc(-c2nc3sc(-c4ccccc4)cn3n2)cc1,34%
18,Fc1cc(-c2nnc3sc(-c4ccc(Cl)cc4Cl)nn23)c(Cl)cc1Cl,89.4%
19,O=c1n(Cc2ccc3ccccc3c2)ccn1Cc1ccc2ccccc2c1,86.8%
20,O=CN(SSN(C=O)C1CCCCC1)C1CCCCC1,116%

row,SMILES,growth
1,O=C1CN(CCN2CC(=O)N(Cc3ccccc3)C(=O)C2)CC(=O)N1Cc1ccccc1,103%
2,CCOC(=O)Nc1ccc(-c2nc(-c3cccc(OCCN4CCOCC4)c3)c(-c3ccnc(Br)c3)[nH]2)cc1,60.7%
3,CCC(C)(c1cc(C(C)(C)C)c(O)c(C(C)(C)C)c1)c1cc(C(C)(C)C)c(O)c(C(C)(C)C)c1,102%
4,CC(=O)N1N=C(c2ccc(Nc3nc(Nc4ccc(F)cc4)nc(Nc4ccc(Cl)cc4)n3)cc2)CC1c1ccc(Cl)cc1 (stereo not given),91.1%
5,Cc1cc(Cl)ccc1NS(=O)(=O)c1ccc(-c2cnc(C3CC3)o2)cc1,6.12% (active)
6,COc1ccc([C@H]2c3cc(OC)c(OC)cc3C=C(C=O)C2CO)cc1OC (stereo not given in full),70.8%
7,CCc1ccc2nc(NC(=O)Cc3csc(NC(=O)c4ccco4)n3)sc2c1,77.5%
8,c1ccc2c(-c3nc(-c4c[nH]c5ccncc45)cs3)c[nH]c2c1,72.7%
9,O=[N+]([O-])c1ccc(Cl)c(-c2cc(CCCCO)on2)c1,101%
10,NC1=NC(c2cccc(Br)c2)c2sc3ccc(Cl)cc3c2N1 (stereo not given),103%
11,COc1ccc(C(Cc2ccccc2)NCCN2CCOCC2)cc1 (stereo not given),98.7%
12,Cc1nc2ccccc2n1CC1C(=O)NC(=O)NC1=O,99.3%
13,O=C1NC(=O)C(c2ccccc2)(c2ccccc2)N1Cc1cn(-c2c3ccccc3nc3ccccc23)nn1,87%
14,COc1cccc2c(=O)c3c(sc12)c(N1CCNCC1)nc1ccccc13,73.2%
15,O=C(N/N=C/[C@@H](O)[C@H](O)[C@H](O)CO)c1ccc(NC(=O)c2cccnc2)cc1,112%
16,COc1cccc(Cc2cc(-c3ccccc3)nn(CC(=O)c3ccccc3)c2=O)c1,57.2%
17,COc1ccc(/C=C(\C#N)n2nnc3c(F)cccc32)cc1,0.281% (active)
18,Cc1nn(-c2ccccc2)c2c1N=c1s/c(=C\c3ccc(C(F)(F)F)cc3)c(=O)n1CN2,40.4%
19,CN(C)CCS(=O)(=O)Nc1cc(-c2ccc3ncc(C#N)c(Nc4ccc(F)c(Cl)c4)c3c2)cnc1Cl,63.7%
20,Cc1cccc2c3c(sc12)C(c1ccc(Cl)cc1)C(C#N)=C(/N=C/c1ccc(Cl)cc1)O3 (stereo not given),9.29% (active)

# From PubChem BioAssay (NCI)
